According to PubChem BioAssay (EPA / NIEHS):
Active and inactive are the calls of the source. Rule for the calls: active = hit-call score of the fitted dose curve at least 0.9, where 1 is the maximum; inactive = score below 0.9.

Assays:
[1] = ATG_CRE_CIS: Attagene CIS-FACTORIAL HepG2 Assay for human cAMP Responsive Element (CRE) binding protein 3 (AID 2282926); conditions: HepG2 CRE cis-reporter, Attagene multiplexed mRNA; actives raise or lower the signal
Method in brief: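 Endogenous CRE-binding activity in HepG2 is reported through a cis-regulated transfected reporter. Following a day of exposure, mRNA levels are determined by reverse transcription PCR and fluorescent fragment analysis; fits run in both directions versus DMSO.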

[2] = ATG_CMV_CIS: Attagene CIS-FACTORIAL HepG2 Assay for human CMV (Internal Marker) (AID 2282928); conditions: HepG2 CMV promoter reporter, transcription factor profiling; actives raise or lower the signal;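 note: endpoint acts as a background internal control marker rather than a target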
Method in brief: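 Cell system: HepG2, transiently transfected multiple reporter units under cis promoters. Exposure: 24 h. Detection: RT-PCR, FAM labeling, HpaI digestion, capillary electrophoresis. Analysis: bidirectional, DMSO baseline.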

[3] = ATG_DR4_LXR_CIS: Attagene CIS-FACTORIAL HepG2 Assay for human Liver X Receptor (LXR), DR4 submotif (AID 2282929); conditions: HepG2 Attagene DR4 cis-reporter, mRNA transcription; actives raise or lower the signal
Method in brief: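 HepG2 cells were transiently transfected with multiple cis-regulated reporter units and dosed for 24 hours. The DR4 reporter mRNA was quantified by RT-PCR, 6-FAM labelling and capillary electrophoresis. Bidirectional fits used DMSO as baseline.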

[4] = biological target: Aryl hydrocarbon receptor (Homo sapiens) (UniProt P35869); assay: ATG_Ahr_CIS: Attagene CIS-FACTORIAL HepG2 Assay for human Aryl Hydrocarbon Receptor (Ahr) (AID 2282930); conditions: HepG2 AhR cis-factorial reporter transcription; actives raise or lower the signal
Method in brief: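 Following 24 h of chemical dosing, transfected HepG2 liver cells with cis-driven reporter units were lysed for RNA; reporter mRNA was quantified via RT-PCR and capillary electrophoresis, and responses fitted bidirectionally from DMSO.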

[5] = ATG_AP_1_CIS: Attagene CIS-FACTORIAL HepG2 Assay for human Activator Protein 1 (AP-1) (AID 2282931); conditions: HepG2 Attagene cis-factorial AP-1 reporter mRNA; actives raise or lower the signal
Method in brief: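 HepG2 cells transiently transfected with cis-element-driven reporter transcription units, dosed for 24 hours. Reporter mRNA measured by RT-PCR, 6-FAM labelling, HpaI digestion and capillary electrophoresis. Bidirectional fitting against DMSO baseline.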

[6] = ATG_AP_2_CIS: Attagene CIS-FACTORIAL HepG2 Assay for human Activator Protein 2 (AP-2) (AID 2282932); conditions: HepG2 AP-2 cis-reporter, Attagene transcription factor profiling; actives raise or lower the signal
Method in brief: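 Bidirectional curve fitting against DMSO was applied to reporter mRNA signals from HepG2 cells 24 h after dosing. Cis-promoter reporter units, transiently transfected, were read by RT-PCR plus capillary electrophoresis.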

[7] = ATG_BRE_CIS: Attagene CIS-FACTORIAL HepG2 Assay for human Bone Morphogenetic Protein (BMP) Response Element (BRE) (AID 2282933); conditions: HepG2 BMP response element reporter, Attagene transcription factor profiling; actives raise or lower the signal
Method in brief: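 Transient MRTU transfection of human HepG2 liver cells; 24 h compound treatment; total RNA isolated, reverse-transcribed, PCR-amplified, 6-FAM labelled, HpaI-cut, capillary electrophoresis. DMSO = negative control/baseline, bidirectional fit.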

[8] = biological target: Retinoic acid receptor alpha (Homo sapiens) (UniProt P10276); assay: ATG_DR5_RAR_CIS: Attagene CIS-FACTORIAL HepG2 Assay for human Retinoic Acid Receptor Alpha (RARE), DR5 submotif (AID 2282934); conditions: HepG2 Attagene cis-factorial RARE DR5 reporter, mRNA; actives raise or lower the signal
Method in brief: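 Transfected HepG2 reporter cells are exposed to chemicals for 24 h. Then RNA is extracted and the DR5 element reporter transcript is measured by RT-PCR and capillary electrophoresis, with bidirectional curve fitting relative to DMSO.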

[9] = biological target: Transcription factor E2F1 (Homo sapiens) (UniProt Q01094); assay: ATG_E2F_CIS: Attagene CIS-FACTORIAL HepG2 Assay for human E2F Transcription Factor 1 (AID 2282935); conditions: HepG2 Attagene cis-reporter, E2F reporter RNA transcripts; actives raise or lower the signal
Method in brief: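 Multiplexed cis-reporter assay: HepG2, transient transfection, 24 h dosing, mRNA quantitation by labeled RT-PCR and CE.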

[10] = ATG_E_Box_CIS: Attagene CIS-FACTORIAL HepG2 Assay for human Enhancer Box (E-box) (AID 2282936); conditions: HepG2 E-box cis-reporter transcription, actives raise or lower the signal
Method in brief: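 Multiplexed CIS reporter system in transiently transfected HepG2 cells measures native transcription factor activity. Reporter RNA after 24 h exposure is profiled by RT-PCR-capillary electrophoresis.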

[11] = ATG_M_61_CIS: Attagene CIS-FACTORIAL HepG2 Assay for M61 Transcription Factor (Internal Marker) (AID 2282937); conditions: HepG2 Attagene CIS-FACTORIAL M61 internal marker reporter; actives raise or lower the signal
Method in brief: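 HepG2 cells transiently transfected with multiplexed cis-promoter reporter units reporting endogenous transcription factor activity, measured 24 h after dosing. Reporter mRNA quantified by RT-PCR and capillary electrophoresis; bidirectional fit against DMSO baseline.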

[12] = ATG_EGR_CIS: Attagene CIS-FACTORIAL HepG2 Assay for human Early Growth Response 1 (EGR1) (AID 2282938); conditions: HepG2 Attagene CIS-FACTORIAL EGR reporter mRNA; actives raise or lower the signal
Method in brief: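 HepG2 cells transiently transfected with cis-element-driven multiplexed reporter units, dosed for 24 h. EGR1-element reporter mRNA quantified by RT-PCR, 6-FAM labelling, HpaI digestion and capillary electrophoresis; bidirectional fit versus DMSO.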

[13] = ATG_M_19_CIS: Attagene CIS-FACTORIAL HepG2 Assay for M19 Transcription Factor (Internal Marker) (AID 2282939); conditions: HepG2 Attagene CIS-FACTORIAL M19 internal marker reporter; actives raise or lower the signal
Method in brief: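 Transfect HepG2 with MRTU reporter library → dose chemical, 24 h → isolate total RNA, reverse-transcribe with oligo(dT) → PCR, 6-FAM label, HpaI cut (2 h, 37 C) → capillary electrophoresis. Bidirectional fit vs DMSO.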

[14] = ATG_Ets_CIS: Attagene CIS-FACTORIAL HepG2 Assay for human Erythroblast Transformation Specific (ETS) (AID 2282941); conditions: HepG2 ETS cis-reporter transcription, actives raise or lower the signal
Method in brief: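 After transient cis-reporter transfection, HepG2 cells receive test chemical for 24 h. Reporter mRNA levels, measured by RT-PCR and capillary electrophoresis fluorescence, are analysed bidirectionally relative to the DMSO baseline.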

[15] = biological target: Hepatocyte nuclear factor 3-beta (Homo sapiens) (UniProt Q9Y261); assay: ATG_FoxA2_CIS: Attagene CIS-FACTORIAL HepG2 Assay for human Forkhead box A2 (FOXA2) (AID 2282942); conditions: HepG2 cis-reporter transcription factor activity, 24 h; actives raise or lower the signal
Method in brief: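 HepG2 transiently transfected with a multiplexed cis-promoter reporter library read endogenous FOXA2 activity. After 24 h compound exposure, reporter mRNA was quantified by RT-PCR, HpaI digestion and capillary electrophoresis. Bidirectional fit against DMSO.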

[16] = ATG_FoxO_CIS: Attagene CIS-FACTORIAL HepG2 Assay for human Forkhead box O (FoxO) (AID 2282943); conditions: HepG2 Attagene cis-reporter, FoxO element, mRNA; actives raise or lower the signal
Method in brief: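 24 h chemical exposure, HepG2 with transient cis-MRTU transfection. RNA extraction, oligo(dT) RT, reporter-specific PCR, primer-extension labelling, HpaI digestion, CE fragment analysis; bidirectional fit, DMSO baseline.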

[17] = ATG_GATA_CIS: Attagene CIS-FACTORIAL HepG2 Assay for human GATA Binding Protein (AID 2282944); conditions: HepG2 GATA cis-element reporter, Attagene multiplex mRNA; actives raise or lower the signal
Method in brief: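 Transient MRTU transfection, HepG2, 24 h compound exposure. Total RNA → oligo(dT) RT → PCR → 6-FAM primer extension → HpaI cut → CE. Bidirectional fit vs DMSO.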

[18] = ATG_GLI_CIS: Attagene CIS-FACTORIAL HepG2 Assay for human Zinc Finger Protein GLI1 (AID 2282945); conditions: HepG2, Attagene cis-factorial reporter mRNA, GLI element; actives raise or lower the signal
Method in brief: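 HepG2 cells transiently transfected with cis-promoter multiplexed reporter units report endogenous transcription factor activity. After 24 h chemical exposure, reporter mRNA was quantified by RT-PCR, 6-FAM labelling, HpaI digestion and capillary electrophoresis, with bidirectional fitting against DMSO.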

[19] = biological target: CCAAT/enhancer-binding protein beta (Homo sapiens) (UniProt P17676); assay: ATG_C_EBP_CIS: Attagene CIS-FACTORIAL HepG2 Assay for human CCAAT/Enhancer Binding Protein (C/EBP) beta (AID 2282927); conditions: HepG2 Attagene cis-factorial transcription factor reporter; actives raise or lower the signal
Method in brief: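 Chemical-treated HepG2 cells (24 h) bearing cis-regulated reporter constructs were processed for total RNA, then reverse transcription, PCR amplification, fluorescent primer extension and fragment analysis; gain- and loss-of-signal were fitted against DMSO.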

[20] = ATG_ERE_CIS: Attagene CIS-FACTORIAL HepG2 Assay for Estrogen Response Element (ERE) (AID 2282940); conditions: HepG2 ERE cis-reporter, Attagene RNA transcript; actives raise or lower the signal
Method in brief: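 Transient MRTU transfection of human HepG2; cis-element promoters; 24 h dosing; total RNA → RT (oligo dT) → PCR → 6-FAM primer extension → HpaI digest → CE fluorescence. Bidirectional fit, DMSO baseline.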

Measured: AC50

Retinoic acid receptor alpha (Homo sapiens), sequence (P10276 whole entry, looked up): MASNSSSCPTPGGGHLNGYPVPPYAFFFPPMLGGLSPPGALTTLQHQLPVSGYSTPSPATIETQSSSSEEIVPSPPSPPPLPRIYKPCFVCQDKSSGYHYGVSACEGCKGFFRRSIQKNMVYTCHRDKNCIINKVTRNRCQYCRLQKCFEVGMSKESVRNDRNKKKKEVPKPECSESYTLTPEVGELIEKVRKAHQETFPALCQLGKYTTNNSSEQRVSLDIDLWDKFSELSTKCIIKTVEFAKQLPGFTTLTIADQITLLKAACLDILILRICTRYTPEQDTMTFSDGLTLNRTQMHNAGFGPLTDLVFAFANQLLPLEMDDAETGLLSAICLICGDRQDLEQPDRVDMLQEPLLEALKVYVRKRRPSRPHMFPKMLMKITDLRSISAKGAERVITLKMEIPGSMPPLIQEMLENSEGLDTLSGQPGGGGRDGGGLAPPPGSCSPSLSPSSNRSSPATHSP
Transcription factor E2F1 (Homo sapiens), sequence (Q01094 whole entry, looked up): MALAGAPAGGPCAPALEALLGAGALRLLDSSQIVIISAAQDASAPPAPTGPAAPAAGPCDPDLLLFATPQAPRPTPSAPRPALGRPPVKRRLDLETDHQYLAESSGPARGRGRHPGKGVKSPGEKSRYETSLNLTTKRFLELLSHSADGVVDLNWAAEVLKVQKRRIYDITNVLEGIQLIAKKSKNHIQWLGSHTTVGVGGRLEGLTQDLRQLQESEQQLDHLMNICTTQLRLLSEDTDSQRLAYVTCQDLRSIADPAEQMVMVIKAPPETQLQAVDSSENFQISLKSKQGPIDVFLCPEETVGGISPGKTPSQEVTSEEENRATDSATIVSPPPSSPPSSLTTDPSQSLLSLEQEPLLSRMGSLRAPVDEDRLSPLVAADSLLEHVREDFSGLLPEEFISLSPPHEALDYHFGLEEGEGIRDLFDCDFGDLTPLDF
Hepatocyte nuclear factor 3-beta (Homo sapiens), sequence (Q9Y261 whole entry, looked up): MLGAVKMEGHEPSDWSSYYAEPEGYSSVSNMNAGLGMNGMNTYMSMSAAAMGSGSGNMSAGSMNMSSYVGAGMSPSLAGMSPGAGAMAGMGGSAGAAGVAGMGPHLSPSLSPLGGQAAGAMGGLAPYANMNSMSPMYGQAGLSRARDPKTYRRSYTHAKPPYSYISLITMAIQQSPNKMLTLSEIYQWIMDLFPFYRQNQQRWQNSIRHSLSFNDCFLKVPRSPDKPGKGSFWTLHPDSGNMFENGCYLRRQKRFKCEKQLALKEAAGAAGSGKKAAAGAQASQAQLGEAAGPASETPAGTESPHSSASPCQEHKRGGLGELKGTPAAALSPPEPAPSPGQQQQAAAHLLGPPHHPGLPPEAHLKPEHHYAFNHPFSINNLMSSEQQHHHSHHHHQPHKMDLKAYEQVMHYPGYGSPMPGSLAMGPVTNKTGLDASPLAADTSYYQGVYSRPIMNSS
Aryl hydrocarbon receptor (Homo sapiens), sequence (P35869 whole entry, looked up): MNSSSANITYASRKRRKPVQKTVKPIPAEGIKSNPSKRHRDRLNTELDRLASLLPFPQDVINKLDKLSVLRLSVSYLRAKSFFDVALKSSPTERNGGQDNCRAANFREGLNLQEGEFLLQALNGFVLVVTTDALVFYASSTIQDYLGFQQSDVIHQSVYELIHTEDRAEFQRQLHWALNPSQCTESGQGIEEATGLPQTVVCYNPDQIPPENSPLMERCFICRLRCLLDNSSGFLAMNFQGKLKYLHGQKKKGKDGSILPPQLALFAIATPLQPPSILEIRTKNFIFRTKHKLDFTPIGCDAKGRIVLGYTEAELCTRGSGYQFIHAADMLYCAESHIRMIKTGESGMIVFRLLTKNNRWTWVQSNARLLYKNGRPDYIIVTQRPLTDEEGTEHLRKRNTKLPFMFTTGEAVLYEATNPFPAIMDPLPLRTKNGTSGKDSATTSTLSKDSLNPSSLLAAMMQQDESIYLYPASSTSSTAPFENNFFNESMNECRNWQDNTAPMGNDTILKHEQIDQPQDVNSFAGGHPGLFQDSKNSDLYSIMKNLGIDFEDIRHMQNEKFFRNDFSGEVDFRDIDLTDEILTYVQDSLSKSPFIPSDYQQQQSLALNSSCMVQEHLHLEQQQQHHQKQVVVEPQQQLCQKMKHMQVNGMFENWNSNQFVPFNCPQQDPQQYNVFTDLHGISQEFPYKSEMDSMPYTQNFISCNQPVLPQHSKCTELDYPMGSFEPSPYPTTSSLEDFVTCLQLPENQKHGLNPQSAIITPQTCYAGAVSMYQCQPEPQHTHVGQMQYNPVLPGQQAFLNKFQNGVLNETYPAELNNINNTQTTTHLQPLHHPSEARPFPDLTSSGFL
CCAAT/enhancer-binding protein beta (Homo sapiens), sequence (P17676 whole entry, looked up, the tested form may be a part): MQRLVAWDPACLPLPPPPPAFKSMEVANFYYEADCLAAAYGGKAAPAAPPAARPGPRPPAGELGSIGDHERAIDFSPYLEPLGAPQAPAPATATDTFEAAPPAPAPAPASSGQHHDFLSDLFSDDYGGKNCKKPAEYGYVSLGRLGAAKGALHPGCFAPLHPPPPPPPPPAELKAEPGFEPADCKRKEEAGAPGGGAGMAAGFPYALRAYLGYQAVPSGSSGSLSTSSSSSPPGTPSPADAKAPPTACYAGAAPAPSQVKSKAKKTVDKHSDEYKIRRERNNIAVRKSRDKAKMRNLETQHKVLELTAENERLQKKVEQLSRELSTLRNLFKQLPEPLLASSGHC

N[C@@H](Cc1cc(I)c(Oc2cc(I)c(O)c(I)c2)c(I)c1)C(=O)O
active: [4] 3.62 µM
not listed: [19] | [20]
inactive: all other assays above

Cc1cc(S(=O)(=O)O)ccc1N=Nc1c(O)ccc2ccccc12
active: [4] 2.32 µM
not listed: [5] | [17] | [19] | [20]
inactive: all other assays above

CCCCCCCC(=O)OCC(O)CO (stereo unspecified)
not listed: [4] | [5] | [14] | [17] | [20]
inactive: all other assays above

CN(c1nccc(=O)[nH]1)C1CCN(c2nc3ccccc3n2Cc2ccc(F)cc2)CC1
not listed: [5] | [14] | [19]
inactive: all other assays above

C=CCCC(=O)/C=C/C1C(C)=CCCC1(C)C (stereo unspecified)
active: [2] 140 µM | [3] 175 µM | [4] 53.2 µM | [5] 121 µM | [10] 160 µM
not listed: [7] | [19] | [20]
inactive: all other assays above

OCC(O)c1ccccc1 (stereo unspecified)
not listed: [9] | [19]
inactive: all other assays above

O=C1OC(=O)c2c(Br)c(Br)c(Br)c(Br)c21
active: [16] 165 µM
not listed: [4] | [5] | [15] | [17] | [20]
inactive: all other assays above
